Reference: PubChem BioAssay (NCI)
This is part of a sample that, as a whole, favours compounds with a hit. Of some 79,000 tested, about 15% had one in any assay. Calls of active or inactive are those of the source. No stated cut-off is given here; in the data, active means growth inhibition above about 70%; inactive means the rest.

What was measured:
[1] = NCI Yeast Anticancer Drug Screen. Data for the rad52 strain (AID 147);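 further: 0% = growth of vehicle-treated control cultures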; conditions: S. cerevisiae rad52 mutant growth inhibition, stronger effect = higher value
In short: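 Here a repair-compromised yeast strain receives each compound; its growth is then quantified and normalised to vehicle-only controls.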

[2] = NCI Yeast Anticancer Drug Screen. Data for the wt1 strain (AID 149);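 further: 0% = growth of vehicle-treated wt1 cultures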; conditions: S. cerevisiae wt1 strain (SPY 50644) growth inhibition, stronger effect = higher value
In short: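 Using yeast strain wt1, compound-induced growth inhibition was determined against vehicle-treated cultures.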

[3] = NCI Yeast Anticancer Drug Screen. Data for the rad50EPP+ strain (AID 151);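 further: 0% = growth of vehicle-treated control cultures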; conditions: S. cerevisiae rad50 mutant strain, stronger effect = higher value
In short: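 Read-out is yeast growth inhibition relative to vehicle; cells used were the rad50EPP+ strain.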

[4] = NCI Yeast Anticancer Drug Screen. Data for the mgt1 strain (AID 153); conditions: S. cerevisiae mgt1 mutant growth inhibition, stronger effect = higher value
In short: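 Measured: inhibition of mgt1 yeast growth by compound, normalized to vehicle-treated cultures.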

[5] = NCI Yeast Anticancer Drug Screen. Data for the rad50 strain (AID 155);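 further: 0% = growth of vehicle-only cultures of the same strain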; conditions: S. cerevisiae rad50 strain growth inhibition, stronger effect = higher value
In short: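 Relative growth inhibition (compound vs vehicle) was measured in yeast with a defined repair-gene alteration.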

[6] = NCI Yeast Anticancer Drug Screen. Data for the mec2-1 strain (AID 157); conditions: S. cerevisiae mec2-1 strain, stronger effect = higher value
In short: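 Using mec2-1 yeast: add compound, measure growth, express inhibition versus vehicle-treated cultures.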

[7] = NCI Yeast Anticancer Drug Screen. Data for the sgs1 mgt1 strain (AID 161);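 further: 0% = growth of cultures given vehicle only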; conditions: S. cerevisiae sgs1 mgt1 strain, stronger effect = higher value
In short: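 Yeast cells carrying a defined DNA-repair defect were exposed to test compounds. Growth inhibition was measured relative to vehicle-treated controls.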

[8] = NCI Yeast Anticancer Drug Screen. Data for the CLN2oe strain (AID 163);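 further: 0% = growth of vehicle-only control cultures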; conditions: S. cerevisiae CLN2oe strain, stronger effect = higher value
In short: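 Whole-cell yeast growth assay. A strain engineered for altered cell-cycle control received compound, and inhibition relative to vehicle-treated cultures was recorded.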

[9] = NCI Yeast Anticancer Drug Screen. Data for the cln2 rad14 strain (AID 165);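 further: 0% = growth equal to vehicle treated cultures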; conditions: S. cerevisiae cln2 rad14 strain, stronger effect = higher value
In short: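 Yeast strain cln2 rad14, bearing defects in cell cycle control and DNA repair, serves as the test system; values reflect growth inhibition compared with vehicle.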

[10] = NCI Yeast Anticancer Drug Screen. Data for the bub3 strain (AID 167); conditions: S. cerevisiae bub3 mutant strain, stronger effect = higher value
In short: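 Screening used yeast with an engineered genetic alteration affecting cell cycle control. Compound-exposed cultures were compared with vehicle cultures, and reduced growth was taken as inhibition.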

[11] = NCI Yeast Anticancer Drug Screen. Data for the wt2 strain (AID 169);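 further: 0% = growth of vehicle-treated yeast cultures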; conditions: S. cerevisiae wt2 strain growth inhibition, stronger effect = higher value
In short: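 Treated yeast vs. vehicle-treated yeast: growth inhibition determined.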

[12] = NCI Yeast Anticancer Drug Screen. Data for the mlh1 strain (AID 171);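 further: 0% = growth of vehicle-treated control cultures of the same strain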; conditions: S. cerevisiae mlh1 strain growth inhibition, stronger effect = higher value
In short: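 A yeast strain with a defined genetic lesion serves as the test organism. Cultures receive compound or vehicle, and growth is measured.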

[13] = NCI Yeast Anticancer Drug Screen. Data for the mlh1 rad18 strain (AID 175); conditions: S. cerevisiae mlh1 rad18 strain growth inhibition, stronger effect = higher value
In short: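 Steps: expose repair-defective yeast to compound; measure growth; express inhibition against vehicle-treated controls.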

[14] = NCI Yeast Anticancer Drug Screen. Data for the rad18 strain (AID 177); conditions: S. cerevisiae rad18 mutant growth inhibition, stronger effect = higher value
In short: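 Measured value is growth inhibition of a yeast strain bearing a DNA repair alteration, referenced to vehicle-treated cells.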

[15] = NCI Yeast Anticancer Drug Screen. Data for the rad14 strain (AID 159);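 further: 0% = growth of vehicle-treated control cultures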; conditions: S. cerevisiae rad14 strain growth inhibition, stronger effect = higher value
In short: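 Screen for anticancer potential: a yeast strain altered in DNA damage repair is grown with compound, and reduced growth is quantified against vehicle controls.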

[16] = at 5.0 µM (retest, dose inferred, filed as 0.5)
[17] = at 50.0 µM (retest, dose inferred, filed as 5.0)

Measured: growth inhibition

CCO/C(C)=C(/C#N)C(N)=S
inactive: [1]; at 1.2 µM -1% | [1]; at 3.7 µM -1% | [1]; at 11.0 µM -1% | [1]; at 33.0 µM -2% | [1]; at 100.0 µM 3% | [2]; at 1.2 µM -1% | [2]; at 3.7 µM -2% | [2]; at 11.0 µM 0% | [2]; at 33.0 µM 0% | [2]; at 100.0 µM 1% | [3]; at 1.2 µM -3% | [3]; at 3.7 µM -6% | [3]; at 11.0 µM -11% | [3]; at 33.0 µM -16% | [3]; at 100.0 µM 2% | [4]; at 1.2 µM -2% | [4]; at 3.7 µM -4% | [4]; at 11.0 µM -5% | [4]; at 33.0 µM 14% | [4]; at 100.0 µM 0% | [5]; at 1.2 µM 1% | [5]; at 3.7 µM -1% | [5]; [16] 13% | [5]; at 11.0 µM -1% | [5]; at 33.0 µM 0% | [5]; [17] 67% | [5]; at 50.0 µM 60% | [5]; at 100.0 µM 2% | [6]; at 1.2 µM -2% | [6]; at 3.7 µM 1% | [6]; [16] 3% | [6]; at 11.0 µM -1% | [6]; at 33.0 µM -1% | [6]; [17] 2% | [6]; at 50.0 µM 35.5% | [6]; at 100.0 µM 1% | [7]; [16] -9% | [7]; at 50.0 µM 40.3% | [8]; at 1.2 µM -3% | [8]; at 3.7 µM -4% | [8]; at 11.0 µM -1% | [8]; at 33.0 µM -8% | [8]; at 100.0 µM -11% | [9]; [16] 5% | [9]; [17] 21% | [10]; at 1.2 µM -4% | [10]; at 3.7 µM -3% | [10]; [16] 4% | [10]; at 11.0 µM -3% | [10]; at 33.0 µM -7% | [10]; at 100.0 µM -4% | [11]; at 1.2 µM -1% | [11]; at 3.7 µM -2% | [11]; at 11.0 µM 0% | [11]; at 33.0 µM 1% | [11]; at 100.0 µM 1% | [12]; at 1.2 µM -2% | [12]; at 3.7 µM -3% | [12]; at 11.0 µM -1% | [12]; at 33.0 µM -3% | [12]; at 100.0 µM 0% | [13]; [16] 3% | [13]; at 50.0 µM 42.9% | [14]; at 1.2 µM 0% | [14]; at 3.7 µM -1% | [14]; at 11.0 µM 7% | [14]; at 33.0 µM -1% | [14]; at 100.0 µM 4%
active: [7]; [17] 73% | [9]; at 50.0 µM 85.3% | [10]; [17] 70% | [10]; at 50.0 µM 74.7% | [13]; [17] 84%

O=C(COC(=O)c1ccccc1)c1ccc(Br)cc1
active: [1]; at 33.0 µM 99% | [1]; at 100.0 µM 98% | [2]; at 33.0 µM 99% | [2]; at 100.0 µM 97% | [3]; at 1.2 µM 75% | [3]; at 3.7 µM 93% | [3]; at 11.0 µM 99% | [3]; at 33.0 µM 99% | [3]; at 100.0 µM 97% | [5]; at 33.0 µM 98% | [5]; [17] 99% | [5]; at 50.0 µM 98.8% | [5]; at 100.0 µM 97% | [6]; at 33.0 µM 99% | [6]; [17] 99% | [6]; at 50.0 µM 99.3% | [6]; at 100.0 µM 99% | [15]; at 33.0 µM 99% | [15]; at 100.0 µM 98% | [7]; [17] 99% | [7]; at 50.0 µM 99.4% | [8]; at 33.0 µM 99% | [8]; at 100.0 µM 97% | [9]; [17] 99% | [9]; at 50.0 µM 98.8% | [10]; at 11.0 µM 100% | [10]; at 33.0 µM 99% | [10]; [17] 99% | [10]; at 50.0 µM 99.7% | [10]; at 100.0 µM 99% | [11]; at 11.0 µM 96% | [11]; at 33.0 µM 100% | [11]; at 100.0 µM 99%
inactive: [1]; at 1.2 µM 14% | [1]; at 3.7 µM 20% | [1]; at 11.0 µM 45% | [2]; at 1.2 µM 2% | [2]; at 3.7 µM -4% | [2]; at 11.0 µM 8% | [5]; at 1.2 µM 17% | [5]; at 3.7 µM 23% | [5]; [16] 31% | [5]; at 11.0 µM 68% | [6]; at 1.2 µM 4% | [6]; at 3.7 µM 7% | [6]; [16] 67% | [6]; at 11.0 µM 17% | [15]; at 1.2 µM 16% | [15]; at 3.7 µM 18% | [15]; at 11.0 µM 30% | [7]; [16] 58% | [8]; at 1.2 µM 0% | [8]; at 3.7 µM 13% | [8]; at 11.0 µM 64% | [9]; [16] 12% | [10]; at 1.2 µM 49% | [10]; at 3.7 µM 65% | [10]; [16] 41% | [11]; at 1.2 µM 16% | [11]; at 3.7 µM 63%
